This note sets out measurements from PubChem BioAssay (NCI).

Some test systems named below: T-47D breast; BT-549 breast; MDA-MB-435 melanoma; SW-620 colon; MCF7 breast; HCT-116 colon; HCC-2998 colon; KM12 colon.
Experiment in all cases: NCI-60 one-dose screen, 48 h (100 = growth as untreated, 0 = no growth, -100 = all killed)
Conditions in all cases: 10 µM unless noted

Compounds without any hit were thinned out: in the full panel of roughly 83,000, 20% have a hit.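 Assay: single dose, 48 h. Readout: percent growth (0 = no net growth; negative = cell death). Active: <10.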 Values without a mark were called inactive. Active and inactive are the calls of the source.

Regarding `COCCn1cc(-c2nc(-c3cn(CCOC)c4ncccc34)cs2)c2cc(F)ccc21`, the growth in the test on T-47D breast is -11.9% (active); in the test with BT-549 breast, 51.7%; in the test on MDA-MB-435 melanoma it was 59.1%; with SW-620 colon, 90.7%; in the test on MCF7 breast it was 7.84% (active); in the test on HCT-116 colon, 61.8%. Further, the growth with HCC-2998 colon is 42.1%; with KM12 colon, 10.6%.

In the case of `Cc1[nH]n(-c2cccc(Cl)c2)c(=O)c1/C=C1\C=c2ccccc2=CC1=O`, the growth with T-47D breast was -7.69% (active); with BT-549 breast it was 90.2%; in the test with MDA-MB-435 melanoma it was 20.7%; with SW-620 colon, 31%; in the test on MCF7 breast, 8.67% (active); in the test with HCT-116 colon it was 8.69% (active). Also, the figures for the growth with HCC-2998 colon and in the test on KM12 colon were -22.2% (active) and 21.2%, respectively.

As to `O=C1Nc2ccccc2/C1=N/N1C(=O)CN(CCCl)C1=O`, the growth in the test with T-47D breast was 102%; with BT-549 breast, 111%; in the test with MDA-MB-435 melanoma, 98.9%; with SW-620 colon, 95.1%; in the test with MCF7 breast, 93.8%; with HCT-116 colon it was 98.6%. Moreover, the results for the growth in the test with HCC-2998 colon and in the test with KM12 colon were 104% and 113%, respectively.

In the case of `O=C(NN1C(=O)CSC1c1cccc([N+](=O)[O-])c1)c1ccc(NC(=O)c2ccccn2)cc1` (stereo not given), the growth in the test on T-47D breast is 94.7%; with BT-549 breast, 99.6%; with MDA-MB-435 melanoma, 98.9%; in the test on SW-620 colon, 104%; in the test on MCF7 breast, 89.2%; in the test on HCT-116 colon it was 98.3%. Also, the growth in the test with HCC-2998 colon was 90%; with KM12 colon it was 93.8%.

With `C=C1C(=O)O[C@H]2[C@H]1CC/C(COC(=O)/C=C\C(=O)NCc1ccc(Cn3c(=O)sn(CCCCl)c3=O)cc1)=C\CC[C@@]1(C)O[C@@H]21`, the growth in the test with T-47D breast was 61.5%; with BT-549 breast, 88.2%; in the test on MDA-MB-435 melanoma it was 52.8%; in the test with SW-620 colon, 22.1%; in the test on MCF7 breast, 41.8%; with HCT-116 colon it was 26.6%. Besides, the results for the growth with HCC-2998 colon and in the test with KM12 colon were 100% and 99.4%, respectively.

For the compound `CCSc1ccnc(N)n1`, the growth in the test on T-47D breast was 104%; with BT-549 breast it was 117%; in the test with MDA-MB-435 melanoma, 112%; with SW-620 colon it was 106%; in the test on MCF7 breast it was 104%; with HCT-116 colon it was 106%. In addition, the growth was 116% in the test on HCC-2998 colon and 108% in the test with KM12 colon.

With `O=C(O)CC(C(=O)O)/C(=C\c1ccccc1)c1ccccc1` (stereo not given), the growth in the test with T-47D breast is 93.1%; with BT-549 breast it was 122%; in the test with MDA-MB-435 melanoma it was 115%; in the test on SW-620 colon, 103%; in the test with MCF7 breast, 94.7%; in the test with HCT-116 colon, 119%. The growth in the test with HCC-2998 colon and in the test on KM12 colon was 108% throughout.

Turning to `C=C(C)[C@@H]1CC[C@]2(CO)CC[C@]3(C)[C@H](CC[C@@H]4[C@@](C)(CCCN)[C@H](C(=C)C)CC[C@]43C)[C@@H]12`, the growth with T-47D breast is -40.5% (active); in the test on BT-549 breast it was -92.8% (active); with MDA-MB-435 melanoma, -97% (active); with SW-620 colon, -89.5% (active); with MCF7 breast, -89.3% (active); in the test with HCT-116 colon, -88.3% (active). The growth in the test with HCC-2998 colon was -80.1% (active); with KM12 colon it was -79.6% (active).

In the case of `CCN(CC)CCCC(Cc1ccccc1)Nc1c2ccc(Cl)cc2nc2ccc(OC)cc12` (stereo not given), the growth in the test on T-47D breast is -6.99% (active); in the test on BT-549 breast, 53.3%; in the test on MDA-MB-435 melanoma, -66.5% (active); with SW-620 colon, 13.2%; with MCF7 breast it was -9.45% (active); with HCT-116 colon, 14.6%. For the same compound, the growth in the test with HCC-2998 colon is -72.1% (active); with KM12 colon, 45.3%.

As to `O=C(/C=C/c1ccccc1Cl)c1cccc(OCCCCOc2cccc(C(=O)/C=C/c3ccccc3Cl)c2)c1`, the growth is 91.2% with T-47D breast; 116% with BT-549 breast; 106% in the test on MDA-MB-435 melanoma; 99% in the test with SW-620 colon; 51.7% with MCF7 breast; 50.1% in the test with HCT-116 colon. The growth with HCC-2998 colon is 104%; with KM12 colon, 101%.

For `CC(C)(Sc1cc(C(C)(C)C)c(O)c(C(C)(C)C)c1)Sc1cc(C(C)(C)C)c(OC(=O)CCC(=O)O)c(C(C)(C)C)c1`, the growth is 31.4% in the test on T-47D breast; 54.8% with BT-549 breast; 47.2% with MDA-MB-435 melanoma; 44.9% in the test with SW-620 colon; 35.8% in the test on MCF7 breast; 28.3% with HCT-116 colon. Besides, the growth in the test on HCC-2998 colon is 42.9%; in the test with KM12 colon it was 33.3%.

On to `Oc1nc(NCc2ccccc2)sc1/C=C1\C=Nc2ncccc21`, for which the growth in the test with T-47D breast was 63.6%; in the test with BT-549 breast it was 42.7%; in the test with MDA-MB-435 melanoma, 74.2%; with SW-620 colon, 44.5%; with MCF7 breast, 42%; in the test on HCT-116 colon, 24.3%. Also, the results for the growth with HCC-2998 colon and with KM12 colon were 102% and 55%, respectively.

Turning to `COC1C(O)CC(OC2CC(OC3CC(O[C@@H]4C(=O)c5c(cc6cc(OC7CC(OC8CC(O)C(O)C(C)O8)C(O)C(C)O7)c(C)c(O)c6c5O)CC4[C@H](OC)C(=O)C(C)=O)OC(C)C3O)OC(C)C2O)OC1C` (stereo not given in full), the growth with T-47D breast was -4.93% (active); in the test with BT-549 breast, -18.8% (active); in the test on MDA-MB-435 melanoma it was -74.8% (active); in the test with SW-620 colon, 8.3% (active); in the test on MCF7 breast, 3.16% (active); in the test on HCT-116 colon it was 4.47% (active). For the same compound, the growth with HCC-2998 colon is -14.3% (active); with KM12 colon, 13%.

`C=CN(C(=O)N1CCN(c2cc3c(cc2F)c(=O)c(C(=O)O)cn3C2CC2)CC1)c1nc(-c2ccccc2)cs1`: the growth with T-47D breast is 78.9%; in the test on BT-549 breast, 101%; with MDA-MB-435 melanoma, 96.4%; in the test with SW-620 colon, 112%; with MCF7 breast, 94.8%; with HCT-116 colon it was 86%. Moreover, the growth with HCC-2998 colon is 103%; with KM12 colon, 104%.

For `O=C(c1c[nH]c2ccccc12)c1n[nH]c(=S)n1-c1ccc([N+](=O)[O-])cc1`, the growth is 40.4% in the test on T-47D breast; 117% in the test on BT-549 breast; 104% in the test on MDA-MB-435 melanoma; 100% in the test on SW-620 colon; 63.3% in the test with MCF7 breast; 90.3% in the test with HCT-116 colon. Besides, the growth with HCC-2998 colon is 58.5%; in the test on KM12 colon it was 67.4%.
